Test results from PubChem BioAssay (NCI).
The panel holds about 83,000 compounds, 20% with a hit somewhere; the sample as a whole holds those more often.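 Plates (96-well) were seeded with cells, treated with compound at one concentration, and incubated for 48 hours before percent growth was determined.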 Activity calls are given as the source filed them. The calls were made as follows: active = growth percent below 10; inactive = the rest.

Columns and labels:
Test in all cases: NCI-60 one-dose screen, 48 h (100 = growth as untreated, 0 = no growth, -100 = all killed)
[1] = test system: NCI-H23 lung; settings: 10 µM unless noted
[2] = test system: NCI-H226 lung; settings: 10 µM unless noted
[3] = test system: NCI-H322M lung; settings: 10 µM unless noted
[4] = test system: HOP-62 NSCLC; settings: 10 µM unless noted
[5] = test system: NCI-H460 lung; settings: 10 µM unless noted
[6] = test system: A549/ATCC NSCLC; settings: 10 µM unless noted
[7] = test system: 786-0 renal; settings: 10 µM unless noted
[8] = test system: COLO 205 colon; settings: 10 µM unless noted
[9] = test system: HOP-92 NSCLC; settings: 10 µM
[10] = test system: NCI-H522 lung; settings: 10 µM

Measured: growth

CC(C)OCC1CO1 (centres undefined)
inactive: [1] 110% | [2] 101% | [3] 100% | [4] 102% | [5] 97.7% | [6] 106% | [7] 113% | [8] 104%

Cn1c2ccccc2c2ccccc21
inactive: [1] 99% | [2] 103% | [3] 94.9% | [4] 90.8% | [5] 110% | [6] 108% | [7] 105% | [8] 104%

C[C@]12CC[C@H]3[C@@H](CC[C@H]4C[C@@H](O)CC[C@@]43C)[C@@H]1CC(=O)C2
inactive: [1] 99.9% | [2] 100% | [3] 106% | [4] 96.8% | [5] 103% | [6] 100% | [7] 107% | [8] 101%

CC[n+]1c(C)ccc2cc(C)ccc21
inactive: [1] 96% | [2] 93.6% | [3] 111% | [4] 97.5% | [5] 110% | [6] 75.3% | [8] 101%

COc1cccc(-c2cc(-c3cc4ccccc4oc3=O)nc(N)n2)c1
inactive: [1] 101% | [2] 91.2% | [3] 123% | [4] 97.7% | [5] 102% | [6] 95% | [7] 101% | [8] 108%

O=C1CCNC1
inactive: [1] 111% | [2] 103% | [3] 96.5% | [4] 108% | [5] 109% | [6] 101% | [7] 96.1% | [8] 112%

COc1cc2c(c(OC)c1OC)C(=O)CC(c1cccc(C(=O)Nc3cccc(Br)c3)c1)O2 (centres undefined)
inactive: [1] 97% | [2] 85.1% | [3] 81.5% | [4] 86% | [9] 55.3% | [10] 51.7% | [6] 77.9% | [7] 84%

CNc1nc2ncn(C)c2c(=O)[nH]1
inactive: [1] 105% | [2] 98.5% | [3] 88.2% | [4] 96.5% | [5] 103% | [7] 103% | [8] 94.5%

COc1ccccc1C(=O)Nc1cccc(-c2cc(=O)c3c(OC)c(OC)c(OC)cc3o2)c1
active: [9] -0.39%
inactive: [1] 62.4% | [2] 58.4% | [3] 43.6% | [4] 57.8% | [10] 44.3% | [6] 48.2% | [7] 45.3%

CCCCN(CCCC)c1ccc(C(=O)O)cc1
inactive: [1] 98.1% | [2] 99.5% | [3] 98.4% | [4] 98% | [5] 104% | [7] 99.4% | [8] 98.8%

OCCN1CCN(CC/C=C2/c3ccccc3Sc3ccc(C(F)(F)F)cc32)CC1
active: [8] 1.04%
inactive: [1] 72.3% | [2] 91% | [3] 72.6% | [4] 75.9% | [5] 82.7% | [7] 71.2%

C/C=C(/C)C(=O)OC1C=C(CO)C(=O)C(OC(=O)C2(C)OC2C)C1C(C)C (centres undefined)
active: [1] -63.1% | [2] -36.4% | [3] -3.37% | [4] 0.921% | [9] -35.1% | [10] -79.5% | [6] -23.5% | [7] -89.7%

CN1CCN(Cc2ccc(NC(=O)c3ccc(C#Cc4c(N)ncc5ccc(F)cc45)cc3)cc2C(F)(F)F)CC1
inactive: [2] 55.1%
active: [1] -80.4% | [3] -49% | [4] -39.2% | [9] -2% | [10] -85.2% | [6] -49.1% | [7] -56.6%

COc1ccc2c(N)ncc(C#Cc3cc(C(=O)Nc4ccc(CN5CCN(C)CC5)c(C(F)(F)F)c4)cnc3C)c2c1
active: [1] -30.3% | [9] 1.06% | [10] -38.3% | [6] -68.6% | [7] -55.6%
inactive: [2] 55% | [3] 31.6% | [4] 45.3%

CC(C)(C)c1cc(C[P+](c2ccc(Cl)cc2)(c2ccc(Cl)cc2)c2ccc(Cl)cc2)cc(C(C)(C)C)c1O
inactive: [1] 86.5% | [2] 90.6% | [3] 86.1% | [4] 98.9% | [5] 94.9% | [7] 99.1% | [8] 50.4%

CN1CCN(Cc2ccc(NC(=O)c3cncc(C#Cc4c(N)ncc5ccc(F)cc45)c3)cc2C(F)(F)F)CC1
inactive: [1] 30.6% | [3] 27.7% | [4] 22.1% | [10] 49.7% | [6] 26.5%
active: [2] 8.85% | [9] -22.7% | [7] -71.9%

COc1ccc2cnc(N)c(C#Cc3cc(C(=O)Nc4ccc(CN5CCN(C)CC5)c(C(F)(F)F)c4)cnc3C)c2c1
inactive: [1] 52.3% | [2] 26.8% | [3] 70.3% | [4] 18.9% | [9] 20.1% | [10] 69.7% | [6] 61.5%
active: [7] -50.3%

Cc1ncc(C(=O)Nc2ccc(CN3CCN(C)CC3)c(C(F)(F)F)c2)cc1C#Cc1c(N)ncc2ccc(F)cc12
inactive: [2] 19.5% | [4] 15.9% | [10] 37.3%
active: [1] -79.4% | [3] -89.7% | [9] -29.9% | [6] -69.9% | [7] -70.5%

COc1cccc(CNC(=O)c2cccc(C3CC(=O)c4c(cc(OC)c(OC)c4OC)O3)c2)c1 (centres undefined)
inactive: [1] 99.1% | [2] 78.2% | [3] 86.6% | [4] 66.7% | [9] 19.8% | [10] 24.9% | [6] 80.8% | [7] 24.8%

Cc1ccc(S(=O)(=O)Nc2cccc(Cn3c(=O)[nH]c4ccc(Oc5ncccn5)cc4c3=O)c2)cc1
inactive: [1] 85.4% | [2] 86.1% | [3] 79.9% | [4] 72.2% | [9] 62.9% | [10] 33.6% | [6] 90.7% | [7] 95.9%

CCN(CC)C(=O)C1(C)CCCC2(C)c3cc(OC(C)=O)ccc3CCC12 (centres undefined)
inactive: [1] 84.3% | [2] 75.8% | [3] 83.5% | [4] 94.9% | [5] 90% | [7] 92% | [8] 92%

Cc1ccc(C(=O)Nc2ccc(CN3CCN(C)CC3)c(C(F)(F)F)c2)cc1C#Cc1cncc2ncccc12
active: [1] -84.3% | [2] 5.51% | [3] -95.8% | [4] -11.7% | [9] -30.7% | [10] 2.81% | [6] -82.1% | [7] -70.5%

O=C(NC(=S)NNC(=S)NNc1ccccc1)c1ccccc1
inactive: [1] 25.9% | [2] 40.6% | [3] 68.2% | [4] 43% | [5] 13.2% | [7] 67.7% | [8] 81%

O=C(NCCCl)Nc1nccnc1OCc1ccc(F)cc1
inactive: [1] 97.2% | [2] 100% | [3] 104% | [4] 91.4% | [9] 79.4% | [10] 77.6% | [6] 102% | [7] 89%

Cc1ccc(C(=O)Nc2ccc(CN3CCN(C)CC3)c(C(F)(F)F)c2)cc1C#Cc1cnc(N)c2ccc(F)cc12
active: [1] -77.3% | [2] -45.5% | [3] -99.3% | [4] -68.8% | [9] -90.3% | [10] -75.1% | [6] -87.5% | [7] -85.3%

COc1cc(OC)c(/C=C/c2ccc3ccccc3[n+]2C)c(OC)c1
active: [1] 1.71% | [5] 1.55% | [8] -51.5%
inactive: [2] 26.2% | [3] 17.7% | [4] 28.4% | [7] 18.5%

Cc1ncc(C(=O)Nc2ccc(CN3CCN(C)CC3)c(C(F)(F)F)c2)cc1C#Cc1c(N)ncc2ccccc12
active: [1] -73.1% | [2] -79.1% | [3] -99% | [4] -97.2% | [9] -37.9% | [10] -85.7% | [6] -96.6% | [7] -91.8%

Cc1ccc(C(=O)C(Br)C(Br)c2ccccc2)cc1 (centres undefined)
inactive: [1] 114% | [2] 92.8% | [3] 95% | [4] 115% | [5] 101% | [7] 99.4% | [8] 52.8%

O=C(Nc1cccc(Cn2c(=O)[nH]c3ccc(Oc4ncccn4)cc3c2=O)c1)c1cccc(F)c1
inactive: [1] 82.2% | [2] 74.1% | [3] 86.4% | [4] 79% | [9] 60.9% | [10] 60.9% | [6] 70.2% | [7] 65.6%

CC(=O)Oc1cc2ccccc2cc1C(C)C
inactive: [1] 107% | [2] 101% | [3] 115% | [4] 104% | [5] 99% | [7] 101% | [8] 112%

O=C(CN1CCN(c2cccc(Cl)c2)CC1)N1CCN(c2nnc(-c3ccc(Cl)cc3)c(-c3ccc(Cl)cc3)n2)CC1
inactive: [1] 87.7% | [2] 76.7% | [3] 77.8% | [4] 116% | [5] 76.5% | [7] 91.2% | [8] 82.8%

CCN(CC)CCOC(=O)c1cccnc1
inactive: [1] 95.8% | [2] 90.3% | [3] 100% | [4] 94.6% | [5] 101% | [7] 99.8% | [8] 119%

C[n+]1c2ccccc2c(Nc2ccc(NS(=O)(=O)CCCCN=C(N)N)cc2)c2ccc(N)cc21
inactive: [1] 26% | [2] 41% | [3] 71.4% | [4] 32.2% | [5] 10.9% | [7] 44.1% | [8] 50.4%

COc1cc2oc(-c3ccc(NC(=O)c4ccccc4)cc3)cc(=O)c2c(OC)c1OC
inactive: [1] 82.4% | [2] 85.4% | [3] 69.4% | [4] 90.3% | [9] 69.2% | [10] 70.2% | [6] 80.3% | [7] 90.4%
